Source: PubChem BioAssay AID463173 (ICCB-Longwood Screening Facility, Harvard Medical School, 2010)
Screen size: about 52,000 compounds; about 4,300 (8.3%) were called active. Many of the other results were omitted from the sample, so actives are more common in it than they were. Unmarked numbers belong to inactive results. Rule as the data show it: active = survival mostly below about 52% (no sharp cut-off); inactive = mostly above about 56%.

Each compound was assayed on DeltatarO mutant (assay: growth inhibition of S. aureus wild type versus tarO mutant, primary screen, teichoic acid synthesis inhibitors, RN4220, OD600 (AID 463173)). Conditions: OD600, 18 h, hits give low values, screened at 18.75 µg/mL (by protocol).
`CCNS(=O)(=O)c1cccs1` showed a survival of 96%. `CCOC(=O)c1ccc(Nc2c(-c3ccc(O)c(OC)c3)nc3nc[nH]n23)cc1` was tested, and the survival was 93%. Compound `Cc1cc(C)cc(-n2c(SCC(N)=O)nc3c(oc4ccccc43)c2=O)c1` has a survival of 97%. Compound `COc1cccc(CNC(=O)CSc2n[nH]c(-c3ccccc3Cl)n2)c1` has a survival of 60%. For `Cc1ccc2c(c1)c(=O)c(C(=O)c1ccc3c(c1)OCO3)cn2Cc1ccc(Cl)cc1`, the survival was 46% (active). For `CCC(Oc1ccccc1-c1nnc(-c2ccccc2)o1)C(=O)Nc1ccc(C(C)=O)cc1` (configuration not stated), the survival was 112%. For `Cc1nn(C(C)C(=O)Nc2ccc(C(C)C)cc2)c(=O)c2c1sc1ccccc12` (configuration not stated), the survival was 58% (active). For `Cc1cc(C)cc(NC(=O)Cc2csc(COc3cccc(C)c3)n2)c1`, the survival was 90%. Work on `COc1ccccc1N1CCN(c2nc(-c3ccc(C)cc3)nc3ccccc23)CC1` yielded a survival of 83%. `CCOC(=O)c1ccc(NC(=O)CCc2c(C)nc3c(c(C)nn3C(C)(C)C)c2C)cc1` was tested, and the survival was 55% (active). `COc1ccccc1-c1nc(CNC(=O)Nc2ccccc2)c(C)o1` gave a survival of 98%. `O=C(NCCc1ccc(Cl)cc1)C1COc2ccccc2C1` (configuration not stated) gave a survival of 69%. `COc1ccc(OC)c(NC(=O)c2cnc(Nc3ccc(C)c(Cl)c3)c3ccccc23)c1` was tested, and the survival was 44% (active). In the case of `CCOC(=O)c1cnc2ccc(OCC)cc2c1N1CCN(c2cccc(Cl)c2)CC1`, the survival is reported as 3% (active). `CCOc1ccccc1NC(=O)c1c(NC(=O)c2cccc(C)c2)sc2c1CCCC2` was tested, and the survival was 76%. `COc1ccccc1C(=O)Nc1ccc(-c2nc3ccccc3s2)c(C)c1` gave a survival of 83%. Compound `COc1ccccc1CNc1ccc(-c2nc(-c3ccccc3C)no2)cc1[N+](=O)[O-]` has a survival of 91%. With `O=C(CCn1c(=O)c2cccn2c2cccnc21)NCc1ccccc1F` the survival was 100%. Compound `CCOc1ccc(CCNC(=O)c2ccc(CS(=O)Cc3cccc(Cl)c3)o2)cc1` (configuration not stated) has a survival of 50%. `O=C(CN1C(=O)C2(SCC(=O)N2c2ccccc2)c2ccccc21)NCCc1ccccc1` (configuration not stated) showed a survival of 116%. In the case of `CCOc1cccc(C2Nc3ccccc3-c3cc(C)nn32)c1O` (configuration not stated), the survival is reported as 195%. `COC(=O)c1ccc(Cn2c(SCC(=O)N(C)c3ccccc3)nc3ccccc32)cc1` was tested, and the survival was 60%. In the case of `CCOc1ccccc1NC(=O)N1CCCC(c2nc3c(nnn3Cc3ccc(C)cc3)c(=O)[nH]2)C1` (configuration not stated), the survival is reported as 82%. With `COc1ccc2oc(-c3ccc(C)c(NC(=O)COc4cc(C)cc(C)c4)c3)nc2c1` the survival was 43% (active). In the case of `COc1cccc(CNC(=O)COCc2cc(-c3ccc4c(c3)OCO4)on2)c1`, the survival is reported as 37% (active). `CC(C)Sc1nc2sc3c(c2c(=O)n1Cc1ccccc1)CCCC3` was tested, and the survival was 13% (active). For `CCOC(=O)CN1C(=O)N(c2ccc(C)c(C)c2)S(=O)(=O)c2ccccc21`, the survival was 80%. Work on `O=C(N/N=C/c1ccco1)C1c2ccccc2Oc2ccccc21` yielded a survival of 96%. Work on `Cn1c(=O)c2c(c3ccccc31)OC(=O)CC2c1ccc(C(F)(F)F)cc1` (configuration not stated) yielded a survival of 61%. `O=C(C1CC1)N1CCc2cc(Br)cc(S(=O)(=O)N3CCN(c4cccc(Cl)c4)CC3)c21` showed a survival of 62%. Work on `Cc1ccc(C)c(Cn2c(=O)n(Cc3ccco3)c(=O)c3oc4ccccc4c32)c1` yielded a survival of 97%. In the case of `CCn1c(C(=O)NCc2ccc(OC(C)C)cc2)cc2oc3ccccc3c21`, the survival is reported as 33% (active). `CCCOC(=O)c1c(NC(=O)c2cc3ccccc3c(=O)o2)sc2c1CCC(C)C2` (configuration not stated) showed a survival of 112%. With `COCCCn1c(SCC(=O)Nc2ccccc2OC)nc2c(sc3ccccc32)c1=O` the survival was 77%. `COc1cccc(NC(=O)c2sc3nc(C)c(C(=O)Nc4ccc(C)cc4C)c(-c4ccco4)c3c2N)c1` was tested, and the survival was 79%. In the case of `Cc1ccccc1CNC(=O)C(C)n1nc(C)n2c(cc3occc32)c1=O` (configuration not stated), the survival is reported as 68%. Work on `COc1ccc2c(c1)c1c(c(=O)n(CCc3ccccc3)c(=O)n1Cc1cccc(Cl)c1)n2C` yielded a survival of 76%. `COc1ccc(NC(=O)CC2C(=O)N(c3cccc(OC)c3)C(=O)N2Cc2cccnc2)cc1` (configuration not stated) gave a survival of 94%. Compound `Cc1ccc2nc(NS(=O)(=O)c3ccc(Cl)cc3)c(Nc3ccc(C(=O)O)cc3)nc2c1` has a survival of 109%. In the case of `COc1ccc(N2CCN(C(=O)COCc3cc(-c4ccc5c(c4)OCO5)on3)CC2)cc1`, the survival is reported as 92%. Compound `CCCNC(=O)c1cnc2sc(N3CCCCCC3)nn2c1=O` has a survival of 78%. `CCC(C)n1c(=O)c2sccc2n2c(CCCC(=O)N3CCN(c4ccccc4)CC3)nnc12` (configuration not stated) showed a survival of 89%. Work on `CC(C)Cc1ccc(S(=O)(=O)Nc2cc3c(cc2N2CCOCC2)n(C)c(=O)c(=O)n3C)cc1` yielded a survival of 79%. Work on `Cc1ccc(/C=C/c2onc(C)c2S(=O)(=O)N2CCC(C(=O)Nc3cc(C)ccc3C)CC2)cc1` yielded a survival of 78%. `COc1ccccc1OCCCn1c(C2CC(=O)N(c3ccccc3Cl)C2)nc2ccccc21` (configuration not stated) was tested, and the survival was 75%. `CCn1cc2nc(SCc3ccc(C)cc3)n(CCc3ccccc3)c(=O)c2n1` showed a survival of 78%. For `Cc1cccc(OCC(=O)Nc2nc3c(s2)CC(C(C)(C)C)CC3)c1C` (configuration not stated), the survival was 105%. With `CCc1cccc(CC)c1NC(=O)Cn1nnc2sc3c(c2c1=O)CCCC3` the survival was 142%. `COCCCNC(=O)CCC(=O)NNc1nc2ccccc2c2nc(-c3ccccc3)nn12` gave a survival of 100%. `O=C(NCCO)c1ccc(-c2nnc(Nc3ccc(OC(F)(F)Cl)cc3)c3ccccc23)cc1` gave a survival of 72%. Compound `O=C(Nc1ccccc1)C1CCN(S(=O)(=O)c2ccc3c(c2)CCCN3C(=O)C2CCC2)CC1` has a survival of 95%. In the case of `Cc1ccccc1N1CCN(S(=O)(=O)c2nnc(NC(=O)c3ccc(C(C)C)cc3)s2)CC1`, the survival is reported as 38% (active). For `COCCCn1c(SCC(=O)Nc2ccc(F)cc2)nc2c(sc3ccccc32)c1=O`, the survival was 81%. With `Cc1cccc(-c2nc3c4ccccc4nc(N4CCN(c5cccc(Cl)c5)CC4)n3n2)c1` the survival was 71%. With `CCCOc1ccc(C2C(=O)N(C3CCCCC3)CC(=O)N2CCc2ccccc2)cc1OC` (configuration not stated) the survival was 86%. With `CC(C(=O)c1ccccc1)C1(O)C(=O)Nc2ccccc21` (configuration not stated) the survival was 94%. Compound `CCOc1ccccc1NC(=O)Cn1c(=O)n(Cc2nc(C)no2)c(=O)c2ccccc21` has a survival of 81%. With `Cc1cc(C)c(NC(=O)CSc2nccn2Cc2ccco2)c(C)c1` the survival was 76%. For `CCC(C(=O)Nc1ccccc1OC)n1c(C(=O)OC)cc2sc(Cl)cc21` (configuration not stated), the survival was -6% (active). In the case of `CCOC(=O)c1cccc(NC(=O)[C@@H](c2ccccc2)N2Cc3ccccc3C2=O)c1`, the survival is reported as 58%. In the case of `CCn1c2ccccc2c2cc(NC(=O)COc3cccc(C)c3)ccc21`, the survival is reported as 27% (active). For `Cc1ccc(-c2nc3nc(C)cc(N4CCN(c5cccc(C)c5C)CC4)n3n2)cc1`, the survival was 128%. `CC(C)NC(=O)C1CCN(C(=O)c2cc3sccc3n2Cc2ccc(Cl)cc2)CC1` gave a survival of 65%. `Cc1ccc2scc(N3CCc4ccccc4C3)c(=O)c2c1` was tested, and the survival was 73%. With `Cc1cn2c(=O)cc(COC(=O)c3ccc(NC(=O)C(C)Oc4ccccc4)cc3)nc2s1` (configuration not stated) the survival was 8% (active). With `CCCn1c(=NC(=O)c2c(-c3c(F)cccc3Cl)noc2C)c(C(=O)OCC)cc2c(=O)n3ccccc3nc21` the survival was 164%. In the case of `CCOc1cccc(C(=O)N(Cc2ccc(C(C)C)cc2)C2CCS(=O)(=O)C2)c1` (configuration not stated), the survival is reported as 40% (active).
